# Screening results from PubChem BioAssay.
# Most compounds without a hit are left out; they make up all but 19% or so of the library.
# IL-1B inflam inh: qHTS for Inhibitors of Inflammasome Signaling: IL-1-beta AlphaLISA Primary Screen. THP-1 LPS/ATP IL-1B secretion, AlphaLISA, 16 h; active compounds read low. activity change, % at 57.5 µM. actives 4.7% (n = 360,000). AID 743279, 2014; in the data active means activity change below about -50%; inconclusive means mostly about -30% to -49%
#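 Secreted IL-1B measured by AlphaLISA bead assay after 16 h compound exposure of THP-1 cells; compounds (final up to 57.5 uM) added 1 h before LPS (250 ng/mL) and ATP (1.25 mM) stimulation; lower signal means less secretion.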
# TDP1 cell CPT: qHTS for Inhibitors of human tyrosyl-DNA phosphodiesterase 1 (TDP1): qHTS in cells in presence of CPT; chicken DT40 Tdp1-/-;hTDP1 cells + 20 nM CPT, ATP luminescence, 48 h; Potency, µM (highest dose often 46.2 µM), inactives show at the top dose activity change, negative = growth inhibition, actives largely listed as inhibitors; actives 12% (n = 420,000); further: potency means the concentration at half of the fitted maximal effect; nearly all actives have a fitted effect of over 55% in size
#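 Chicken DT40 Tdp1-/- cells complemented with human TDP1, 400 cells/well, exposed to compounds plus 20 nM camptothecin for at least 48 h at 37 C; viability read as ATP content by CellTiter-Glo luminescence.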
# DT40 TDP1 no CPT: qHTS for Inhibitors of human tyrosyl-DNA phosphodiesterase 1 (TDP1): qHTS in cells in absence of CPT; Potency, µM (series often up to 46.2 µM), inactives show top-dose activity change, negative = growth inhibition, hits mostly inhibitors; DT40 Tdp1-/- hTDP1 cells, no CPT, ATP luminescence, 48 h; actives 15% (n = 420,000); AID 686978, 2013; further: potency means the concentration at half of the fitted maximal effect; nearly all actives have a fitted effect of over 55% in size
#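 Camptothecin absent (DMSO only). Human TDP1-complemented DT40 knockout cells, 400 cells/well, 37 °C for minimum 48 hr; ATP measured via CellTiter-Glo, 30 min dark incubation, luminescence.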
# Giardia killer: Small Molecules that selectively kill Giardia lamblia: qHTS; activity change, % at 7.66 µM, hits read low; actives 0.15% (n = 340,000); Giardia lamblia trophozoite viability; in the data active means activity change below about -80%; inconclusive means between about -30% and that limit;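 further: parasites exposed to compound for two days anaerobically before the ATP read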
#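 Each well holds 100 Giardia trophozoites and compound. After two days (48 hrs) at 37 deg C in anaerobic conditions, ATP is quantified by luminescence.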
# ELG1 DNA repair: qHTS screen for small molecules that inhibit ELG1-dependent DNA repair in human embryonic kidney (HEK293T) cells expressing luciferase-tagged ELG1; actives 2.3% (n = 330,000); HEK293T ELG1-luciferase reporter, luminescence, 16 h; DNA damage induced by 5-fluorouridine; Potency, µM (series often up to 46.1 µM), for inactives: at the highest dose activity change, negative = inhibition, actives largely listed as inhibitors; AID 504467, 2011; further: potency means the concentration at half of the fitted maximal effect; nearly all actives have a fitted effect of over 55% in size
#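 In this reporter screen, reduction of luminescence relative to DMSO vehicle indicated activity. Compounds and 5-fluorouridine were added together to 2,000 cells per well, incubated for 16 hr at 37 °C, then developed with ONE-Glo.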
# TDP1 inh: qHTS Assay for Inhibitors of Tyrosyl-DNA Phosphodiesterase (TDP1); Tyrosyl-DNA phosphodiesterase 1 (Homo sapiens), Q9NUW8; recombinant TDP1, AlphaScreen DNA substrate cleavage; Potency, µM (highest dose often 130 µM), inactives show at the top dose activity change, negative = inhibition, most hits filed as inhibitors; actives 0.28% (n = 350,000); AID 485290, 2010; further: potency means the concentration at half of the fitted maximal effect; nearly all actives have a fitted effect of over 40% in size
# Target sequence (Q9NUW8 whole entry, looked up): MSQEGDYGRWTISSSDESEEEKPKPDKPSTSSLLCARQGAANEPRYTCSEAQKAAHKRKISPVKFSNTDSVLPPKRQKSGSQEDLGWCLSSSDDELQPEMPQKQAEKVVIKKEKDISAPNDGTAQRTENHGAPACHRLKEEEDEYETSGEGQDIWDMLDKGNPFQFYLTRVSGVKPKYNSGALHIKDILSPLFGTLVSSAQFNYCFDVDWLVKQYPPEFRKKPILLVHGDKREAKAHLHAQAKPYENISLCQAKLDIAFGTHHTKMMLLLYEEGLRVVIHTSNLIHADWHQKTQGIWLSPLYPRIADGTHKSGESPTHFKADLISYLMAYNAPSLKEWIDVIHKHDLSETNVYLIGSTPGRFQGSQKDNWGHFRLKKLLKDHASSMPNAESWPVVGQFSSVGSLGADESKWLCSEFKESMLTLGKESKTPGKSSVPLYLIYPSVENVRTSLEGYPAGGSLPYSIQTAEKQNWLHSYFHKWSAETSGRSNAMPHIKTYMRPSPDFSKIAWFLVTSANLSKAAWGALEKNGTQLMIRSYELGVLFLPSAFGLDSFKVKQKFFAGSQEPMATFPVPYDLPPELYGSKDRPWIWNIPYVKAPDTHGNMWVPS
#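 E. coli-derived human Tdp1, 1 nM final. Cpd preinc 15 min RT; substrate 15 nM final, 5 min RT; AS bead mix 10 ug/ml final, 10 min RT. Signal loss = tyrosine-FITC cleavage. No-enzyme wells = max signal.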
# * hit, by the source's call; ? = inconclusive; · = not tested or not shown; [ ] = dose if it differs, or a comment. Unless noted, the call rests on the fitted dose curve; in most records, active means well fitted curve in the direction sought with a large enough effect; inconclusive means small, poorly fitted or top-dose-only effect, or another doubt; inactive means no such curve, though single readings can be large; an effect the other way counts as inactive or inconclusive. On the % scale 0 is the no-effect control and ±100 the full control effect.
SMILES,IL-1B inflam inh,TDP1 cell CPT,DT40 TDP1 no CPT,Giardia killer,ELG1 DNA repair,TDP1 inh
CC1=C/C(=C/N(C)c2ccccc2)C(=O)S1,-11,21µM*,26µM*,1,?,·
COc1ccccc1CNc1cc(-c2cccc(C#N)c2)ncn1,·,-21%,-17%,·,·,·
Cc1ccc(C(=O)OC(C)C(=O)NC2CCCCC2C)cc1S(=O)(=O)N1CCCCC1 (stereo not drawn),23,18µM*,?,-3,?,0%[56.1 µM]
O=C(NC(=S)N1CCc2ccccc21)c1ccccc1Cl,-14,?,?,6,?,3%
CCn1c(=O)c2c(nc3n2CCCN3c2cccc(C)c2)n(C)c1=O,-1,9%,-14%,-4,?,4%
COCCn1c(C)cc(O)c(C(c2ccccc2Cl)N2CCN(c3ccccc3)CC2)c1=O (stereo not drawn),·,7%,-27%,·,·,-8%
CN(C(=O)COC(=O)c1ccc2c(=O)n3c(nc2c1)CCC3)C1CCS(=O)(=O)C1 (stereo not drawn),-70*,8%,-2%,2,?,3%
CCOC(=O)NC(NC(=S)Nc1ccc(OC)cc1)C(Cl)(Cl)Cl (stereo not drawn),-16,0%,-2%,7,12%,3%
Cc1ccc2c(CNC3CCCCC3)c(C(=O)O)n(Cc3ccc(F)cc3)c2c1,·,-20%,?,·,·,5%
COCCNc1nc(Nc2ccc(F)cc2)c2sccc2n1,59,18µM*,12µM*,·,·,·
Cc1cc(C)cc(NC(=O)Nc2ccc(-n3ccc(C(F)(F)F)n3)cc2)c1,-77*,?,21µM*,-13,?,·
CCc1ccc(NC(=O)CCNS(=O)(=O)c2ccc3c(c2)oc(=O)n3C)cc1,·,-16%,-15%,·,·,4%
COc1ccc(C(=O)/C=C/C(=O)N(Cc2ccc(F)cc2)C(C(=O)NC2CCCCC2)c2ccncc2)c(O)c1 (stereo not drawn),-64*,?,?,1,18µM*,3%
Cc1cccc(C)c1NC(=O)CN1CCN(C(=O)c2cc(C3CC3)nn2-c2ccccc2)CC1,-14,-25%,?,·,·,·
Cc1cc(C(=O)CSc2n[nH]c(N)n2)c(C)n1C1CC1,-8,?,21µM*,-10,28%,6%
O=c1c2ccccc2nc(/C=C/c2cc(Br)ccc2O)n1CCCO,-101*,?,16µM*,-4,?,·
CC1CC(C)(C)CC2(C1)NC(=O)N(CC(=O)N1CCN(S(=O)(=O)c3cccc(Cl)c3Cl)CC1)C2=O (stereo not drawn),-22,18µM*,?,34,·,·
CCOc1ccc(CCN2C(=S)N([C@@H](Cc3ccccc3)CN3CCCC3CN3C(=S)NC[C@@H]3Cc3ccccc3)C[C@@H]2Cc2ccc(O)cc2)cc1 (stereo partly drawn),-4,21µM*,23µM*,·,·,·
CCN1CCN(S(=O)(=O)c2ccc(C(=O)Nc3sc4c(c3C(N)=O)CCN(CC)C4)cc2)CC1,-14,?,-18%,2,-12%,2%
Cc1c(N(C)S(=O)(=O)c2cc(C(=O)NCC3CCCO3)ccc2Cl)c(=O)n(-c2ccccc2)n1C (stereo not drawn),-10,10%,2%,-8,20%,·
O=C(NCc1ccco1)c1ccc2[nH]c(=O)c(=O)[nH]c2c1,10,2%,0%,35,7%,-8%
CN1CCCN(C(=O)c2cccc3ccccc23)CC1,2,2%,7%,19,-6%,·
CCCCc1ccc(C2C3=C(CC(C)(C)CC3=O)NC3=C2C(=O)c2ccccc23)cc1 (stereo not drawn),?,?,?,-3,-23%,8%
COc1c2occc2c(OC)c2c(=O)cc(C(F)(F)F)oc12,-13,13%,7%,-6,3%,3%
O=C(COC(=O)c1ccc(S(=O)(=O)NCc2ccco2)cc1)NCc1ccccc1,34,-5%,-12%,-8,9%,-15%
SMILES,IL-1B inflam inh,TDP1 cell CPT,DT40 TDP1 no CPT,Giardia killer,ELG1 DNA repair,TDP1 inh
CC1CCc2sc(C(=O)NC3CCN(Cc4ccccc4)CC3)cc2C1 (stereo not drawn),-59*,21µM*,13µM*,-11,-7%,2%
Cc1ccc(S(=O)(=O)Nc2ncnc3ccccc23)cc1,67,-13%,?,17,18%,0%
CCC(=O)N1CCc2cc(Br)cc(S(=O)(=O)N3CCCC(C(=O)Nc4ccc(CC)cc4)C3)c21 (stereo not drawn),·,-17%,?,·,·,3%
O=c1c2ccccc2nc(/C=C/c2cccc([N+](=O)[O-])c2)n1CCO,?,-9%,?,14,?,2%
CCOCCCn1c(SCC(=O)NCc2ccco2)nc2c(sc3ccccc32)c1=O,58,?,?,9,16µM*,4%
CC1(C)CC(=O)C(CO)=C(c2cccc3ccccc23)C1=O,4,0%,-15%,-10,26%,2%
CC(=O)Nc1ccc2c(c1)N(C(C)=O)c1ccccc1CC2,-5,10%,-1%,-14,21µM*,-3%
Cc1ccc(F)cc1-c1nc(NC(C)C)nc2cc(-c3ccccc3)sc12,?,?,18µM*,·,·,·
O=C(NC1CC1)C1=C[C@H](c2ccccc2)C[C@H](OCc2ccc(CO)cc2)O1,-24,?,?,43,-4%,5%
Cc1c(C(=O)N(C)C2CCCCC2)sc2ncnc(N3CCN(c4ccccc4)CC3)c12,-16,13µM*,15µM*,20,-19%,4%
CC1=C(/C=C/C(C)=C/C=C/C(C)=C/C=O)C(C)(C)CCC1,·,·,·,·,·,19%
CCc1cc(C(=O)Nc2ccc(OC)nc2)sc1C,0,3%,-17%,-3,?,6%
COc1ccc(NC(=O)c2sc3nc(C)c(C(=O)Nc4ccc(Cl)cc4)c(-c4ccc(Br)cc4)c3c2N)cc1,·,?,?,·,·,9%
CSc1cccc(NC(=O)C2CCN(S(=O)(=O)c3ccc4[nH]c5c(c4c3)CCCCC5)CC2)c1,·,?,21µM*,·,·,11%
COc1cc(CNc2ccc(C(=O)O)cc2)cc(Br)c1OCC(=O)NC(C)(C)C,12,7%,?,-14,-11%,-3%
CCn1cc(CN(C)C(=O)/C=C/c2ccc([N+](=O)[O-])cc2)c(C)n1,0,?,15µM*,11,-9%,2%
COC(=O)c1cccc(CN2C(=O)SC(Nc3ccc(Br)cc3)C2=O)c1 (stereo not drawn),·,4%,-16%,·,·,2%
